# PubChem BioAssay (EPA / NIEHS)
# Records with an inconclusive call do not appear. Where a structure was tested more than once in an assay, its records may differ in their call. Activity calls are given as the source filed them. How the source made its calls: active means hit-call score of the fitted dose curve at least 0.9, where 1 is the maximum; inconclusive means response in the unintended direction; inactive means score below 0.9.
# Biological target: Estrogen receptor (Homo sapiens) (UniProt P03372)
# Sequence (P03372 whole entry, looked up, the tested form may be a part): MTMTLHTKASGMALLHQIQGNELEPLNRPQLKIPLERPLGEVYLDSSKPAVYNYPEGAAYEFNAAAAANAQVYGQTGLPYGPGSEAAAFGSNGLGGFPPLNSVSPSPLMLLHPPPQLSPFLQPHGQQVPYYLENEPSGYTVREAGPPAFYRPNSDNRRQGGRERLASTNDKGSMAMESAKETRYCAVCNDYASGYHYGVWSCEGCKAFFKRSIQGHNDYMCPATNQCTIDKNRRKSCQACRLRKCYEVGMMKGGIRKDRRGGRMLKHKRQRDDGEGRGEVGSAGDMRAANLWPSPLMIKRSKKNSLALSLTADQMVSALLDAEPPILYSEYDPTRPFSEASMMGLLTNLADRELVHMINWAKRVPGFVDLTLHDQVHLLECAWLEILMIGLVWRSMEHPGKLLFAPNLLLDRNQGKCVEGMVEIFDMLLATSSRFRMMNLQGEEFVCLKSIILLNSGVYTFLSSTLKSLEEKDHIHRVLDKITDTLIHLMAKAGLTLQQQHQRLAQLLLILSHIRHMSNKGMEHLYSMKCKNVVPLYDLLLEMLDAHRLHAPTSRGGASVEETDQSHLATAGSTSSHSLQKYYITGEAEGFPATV
# Assay: NVS_NR_hER: NovaScreen (NVS) Nuclear Receptor Binding Assay for human Estrogen Receptor (ER) (AID 2283348)
# Method in brief: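 Scintillation signal from bound radioligand was measured 18 hours after chemical addition to cell-free MCF7 protein extracts, with DMSO as baseline. Activity was scored as signal loss; compounds ran first at 25 uM in duplicate.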
Compound,outcome,AC50
CCCCC(CC)COP(=O)(O)OCC(CC)CCCC (configuration not stated),inactive,
C#C[C@]1(O)CC[C@H]2[C@@H]3CCc4cc(OC)ccc4[C@H]3CC[C@@]21C,inactive,0.00229 µM (active)
CN(C)Cc1ccccc1O,inactive,
CCCCCCCCCCCCCCCC[N+](C)(C)Cc1ccccc1,inactive,
Oc1ccc(Nc2ccccc2)cc1,,8.86 µM (active)
Cc1cc(C)cc(O)c1,inactive,
CC(Cc1ccc(O)c(O)c1)C(C)Cc1ccc(O)c(O)c1 (configuration not stated),,0.705 µM (active)
C(=C(c1ccccc1)c1ccccc1)c1ccccc1,inactive,
c1ccc(B(c2ccccc2)c2ccccc2)cc1,,13.9 µM (active)
Nc1ccc([N+](=O)[O-])cc1O,inactive,

# Biological target: Estrogen receptor (Homo sapiens) (UniProt P03372)
# Assay: OT_ER_ERaERa_1440: Odyssey Thera (OT) 24-hour HEK293T Protein-Complementation Assay for Estrogen Receptor-alpha/-alpha Homodimer (AID 2283349);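 further: hits raise fluorescence above DMSO for agonists and antagonists alike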
# Method in brief: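 Protein-fragment complementation between two human ERα ligand-binding domains (aa 310-547) in stably transfected HEK293T cells was monitored after 24 h treatment, using fluorescence intensity relative to vehicle controls.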
Compound,outcome,AC50
Cc1ccc(S(=O)(=O)NCl)cc1,inactive,
CCCCC(CC)COP(=O)(O)OCC(CC)CCCC (configuration not stated),inactive,
O=C(OCCOCCOCCOC(=O)c1ccccc1)c1ccccc1,inactive,
[Co],inactive,
CCCCOc1ccc(N)cc1,inactive,
C#C[C@]1(O)CC[C@H]2[C@@H]3CCc4cc(OC)ccc4[C@H]3CC[C@@]21C,,17.1 µM (active)
CC(CCl)OP(=O)(OC(C)CCl)OC(C)CCl (configuration not stated),inactive,
COC(=O)C1CCC(C(=O)OC)CC1 (configuration not stated),inactive,
O=S(=O)(O)c1ccc2ccccc2c1,inactive,
OC[C@@H](O)[C@@H](O)[C@H](O)[C@@H](O)CO,inactive,
CN(C)Cc1ccccc1O,inactive,
CCCCCCOC(=O)c1ccccc1,inactive,
CCCCCCC(C)OC(=O)CCCCC(=O)OC(C)CCCCCC (configuration not stated),inactive,
Cc1cc(C)cc(O)c1,inactive,
CC(Cc1ccc(O)c(O)c1)C(C)Cc1ccc(O)c(O)c1 (configuration not stated),,11.9 µM (active)
C(=C(c1ccccc1)c1ccccc1)c1ccccc1,,43.1 µM (active)
CC(C)OC(=O)c1ccccc1C(=O)OC(C)C,inactive,
c1ccc(B(c2ccccc2)c2ccccc2)cc1,,78.5 µM (active)
CC/C=C\CCOC(C)=O,inactive,
C1COCCN1,inactive,
CCCCCCOC(=O)c1ccccc1O,inactive,
CNC(=S)NC,inactive,
CCN(Cc1cccc(S(=O)(=O)O)c1)c1ccc(C(=C2C=CC(=[N+](CC)Cc3cccc(S(=O)(=O)O)c3)C=C2)c2ccc(O)cc2S(=O)(=O)[O-])cc1,inactive,

# Biological target: Estrogen receptor (Homo sapiens) (UniProt P03372)
# Assay: OT_ER_ERaERa_0480: Odyssey Thera (OT) 8-hour HEK293T Protein-Complementation Assay for Estrogen Receptor-alpha/-alpha Homodimer (AID 2283351);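 further: rise in fluorescence from reassembled reporter fragments on ERα LBD homodimer in nucleus or whole cell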
# Method in brief: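 HEK293T cells stably expressing the human ERα ligand-binding domain (aa 310-547) as a homodimer PCA were dosed with compound for 8 h. Gain of fluorescence intensity versus DMSO vehicle was read by laser scanning cytometry.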
Compound,outcome,AC50
Cc1ccc(S(=O)(=O)NCl)cc1,inactive,
CCCCC(CC)COP(=O)(O)OCC(CC)CCCC (configuration not stated),inactive,
O=C(OCCOCCOCCOC(=O)c1ccccc1)c1ccccc1,inactive,
[Co],inactive,
CCCCOc1ccc(N)cc1,inactive,
C#C[C@]1(O)CC[C@H]2[C@@H]3CCc4cc(OC)ccc4[C@H]3CC[C@@]21C,,9.95 µM (active)
CC(CCl)OP(=O)(OC(C)CCl)OC(C)CCl (configuration not stated),inactive,
COC(=O)C1CCC(C(=O)OC)CC1 (configuration not stated),inactive,
O=S(=O)(O)c1ccc2ccccc2c1,inactive,
OC[C@@H](O)[C@@H](O)[C@H](O)[C@@H](O)CO,inactive,
CN(C)Cc1ccccc1O,inactive,
CCCCCCOC(=O)c1ccccc1,inactive,
CCCCCCC(C)OC(=O)CCCCC(=O)OC(C)CCCCCC (configuration not stated),inactive,
Cc1cc(C)cc(O)c1,inactive,
CC(Cc1ccc(O)c(O)c1)C(C)Cc1ccc(O)c(O)c1 (configuration not stated),,11.9 µM (active)
C(=C(c1ccccc1)c1ccccc1)c1ccccc1,,5.6 µM (active)
CC(C)OC(=O)c1ccccc1C(=O)OC(C)C,,62.8 µM (active)
c1ccc(B(c2ccccc2)c2ccccc2)cc1,,55.7 µM (active)
CC/C=C\CCOC(C)=O,inactive,
C1COCCN1,inactive,
CCCCCCOC(=O)c1ccccc1O,inactive,
CNC(=S)NC,inactive,
CCN(Cc1cccc(S(=O)(=O)O)c1)c1ccc(C(=C2C=CC(=[N+](CC)Cc3cccc(S(=O)(=O)O)c3)C=C2)c2ccc(O)cc2S(=O)(=O)[O-])cc1,inactive,

# Biological target: Estrogen receptor (Homo sapiens) + Estrogen receptor beta (Homo sapiens) (UniProt P03372+Q92731)
# Sequence (P03372 whole entry, looked up): as the sequence (P03372 whole entry, looked up, the tested form may be a part) above
# Sequence (Q92731 whole entry, looked up): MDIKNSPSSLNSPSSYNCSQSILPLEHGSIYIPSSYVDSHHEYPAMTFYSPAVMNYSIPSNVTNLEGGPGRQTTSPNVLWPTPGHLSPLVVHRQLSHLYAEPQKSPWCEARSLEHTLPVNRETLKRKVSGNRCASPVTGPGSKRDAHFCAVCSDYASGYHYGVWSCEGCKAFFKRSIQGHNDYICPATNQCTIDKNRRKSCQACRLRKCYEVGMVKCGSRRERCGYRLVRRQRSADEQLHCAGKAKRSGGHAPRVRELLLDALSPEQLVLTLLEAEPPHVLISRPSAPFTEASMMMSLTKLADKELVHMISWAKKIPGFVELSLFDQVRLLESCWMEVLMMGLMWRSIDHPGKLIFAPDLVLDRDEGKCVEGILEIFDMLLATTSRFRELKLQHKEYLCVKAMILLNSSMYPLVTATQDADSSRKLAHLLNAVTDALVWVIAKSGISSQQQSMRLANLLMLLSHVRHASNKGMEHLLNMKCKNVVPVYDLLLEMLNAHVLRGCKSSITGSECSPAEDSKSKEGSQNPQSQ
# Assay: OT_ER_ERaERb_0480: Odyssey Thera (OT) 8-hour HEK293T Protein-Complementation Assay for Estrogen Receptor-alpha/-beta Heterodimer (AID 2283352)
# Method in brief: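 HEK293T cells expressing ER-alpha/ER-beta LBD fusions to complementary reporter fragments were dosed with compound for 8 hours. Heterodimer formation was read as increased nuclear (agonist) or nuclear plus cytoplasmic (antagonist) mean fluorescence intensity versus DMSO vehicle.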
Compound,outcome,AC50
O=C(OCCOCCOCCOC(=O)c1ccccc1)c1ccccc1,inactive,
[Co],inactive,
CCCCOc1ccc(N)cc1,inactive,
CC(CCl)OP(=O)(OC(C)CCl)OC(C)CCl (configuration not stated),inactive,
COC(=O)C1CCC(C(=O)OC)CC1 (configuration not stated),inactive,
CN(C)Cc1ccccc1O,inactive,
CCCCCCOC(=O)c1ccccc1,inactive,
CCCCCCC(C)OC(=O)CCCCC(=O)OC(C)CCCCCC (configuration not stated),inactive,
Cc1cc(C)cc(O)c1,inactive,
CC(Cc1ccc(O)c(O)c1)C(C)Cc1ccc(O)c(O)c1 (configuration not stated),,2.42 µM (active)
C(=C(c1ccccc1)c1ccccc1)c1ccccc1,,9.47 µM (active)
CC/C=C\CCOC(C)=O,inactive,
C1COCCN1,inactive,
CCCCCCOC(=O)c1ccccc1O,,60.2 µM (active)
CCN(Cc1cccc(S(=O)(=O)O)c1)c1ccc(C(=C2C=CC(=[N+](CC)Cc3cccc(S(=O)(=O)O)c3)C=C2)c2ccc(O)cc2S(=O)(=O)[O-])cc1,inactive,

# Biological target: Androgen Receptor/SRC-1 Co-activator, AR (gene 367) (UniProt P10275)
# Sequence (P10275 whole entry, looked up): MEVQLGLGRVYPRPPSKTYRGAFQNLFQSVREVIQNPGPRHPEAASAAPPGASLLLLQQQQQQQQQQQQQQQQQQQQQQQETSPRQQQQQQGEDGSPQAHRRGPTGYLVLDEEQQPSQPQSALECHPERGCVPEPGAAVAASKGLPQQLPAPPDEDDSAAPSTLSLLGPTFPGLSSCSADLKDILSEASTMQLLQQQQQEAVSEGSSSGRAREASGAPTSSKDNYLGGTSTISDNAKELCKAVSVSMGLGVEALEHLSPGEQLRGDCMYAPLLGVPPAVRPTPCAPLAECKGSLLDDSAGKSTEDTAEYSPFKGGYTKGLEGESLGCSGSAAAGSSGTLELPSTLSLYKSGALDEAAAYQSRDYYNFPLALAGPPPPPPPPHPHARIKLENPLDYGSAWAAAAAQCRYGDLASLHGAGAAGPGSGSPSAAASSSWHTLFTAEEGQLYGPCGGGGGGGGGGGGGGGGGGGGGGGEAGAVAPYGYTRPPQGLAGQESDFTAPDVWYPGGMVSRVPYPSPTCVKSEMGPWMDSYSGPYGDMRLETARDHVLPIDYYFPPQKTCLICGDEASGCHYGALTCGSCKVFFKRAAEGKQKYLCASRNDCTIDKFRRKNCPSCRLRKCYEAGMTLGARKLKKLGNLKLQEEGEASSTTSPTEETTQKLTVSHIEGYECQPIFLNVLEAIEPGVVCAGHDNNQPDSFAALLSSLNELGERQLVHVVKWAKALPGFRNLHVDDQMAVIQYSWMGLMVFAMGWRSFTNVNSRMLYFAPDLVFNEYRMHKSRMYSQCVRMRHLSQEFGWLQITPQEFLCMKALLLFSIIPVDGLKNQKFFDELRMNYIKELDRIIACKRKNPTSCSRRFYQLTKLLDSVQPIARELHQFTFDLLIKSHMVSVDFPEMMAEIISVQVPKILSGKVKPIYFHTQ
# Assay: OT_AR_ARSRC1_0960: Odyssey Thera (OT) 16-hour HEK293T Protein-Complementation Assay for Androgen Receptor/SRC-1 Co-activator (AID 2283353);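 further: actives raise the signal above DMSO so potency reflects increased AR and SRC-1 complex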
# Procedure: OT_AR_ARSRC1_0960 is a cell-based, single-readout assay that uses HEK293T, a human kidney cell line, with measurements taken at 16 hours after chemical dosing in a 384-well plate.OT_AR_ARSRC1_0960 is one of one assay component(s) measured or calculated from the OT_AR_ARSRC1_0960 assay. It is designed to make measurements of protein fragment complementation, a form of binding reporter, as detected with fluorescence intensity signals by Protein-fragment Complementation technology.Data from the assay component OT_AR_ARSRC1_0960 was analyzed into 1 assay endpoint. This assay endpoint, OT_AR_ARSRC1_0960, was analyzed in the positive analysis fitting direction relative to DMSO as the negative control and baseline of activity. Using a type of binding reporter, measures of receptor for gain-of-signal activity can be used to understand the binding at the pathway-level as they relate to the gene AR. Furthermore, this assay endpoint can be referred to as a primary readout, because the performed assay has only produced 1 assay endpoint. To generalize the intended target to other relatable targets, this assay endpoint is annotated to the nuclear receptor intended target family, where the subfamily is steroidal.
# Protein-fragment complementation assay, or PCA, is a method for the identification and quantification of protein-protein interactions. In the PCA, the proteins of interest ("bait" and "prey") are each covalently linked to fragments of a third protein (e.g. DHFR, which acts as a "reporter"). Interaction between the bait and the prey proteins brings the fragments of the reporter protein in close proximity to allow them to form a functional reporter protein whose activity can be measured. The OT AR / SRC-1 assay assessed androgen receptor chemical interactions using a rapidly maturing, intensely fluorescent mutant of YFP known as Venus, rationally dissected into two separate fragments. […] Fusion constructs were transfected into HEK293T cells with a (Gly4Ser)2 linker between the AR/SRC-1 and YFP fragment genes to facilitate complementation when interacting proteins bring fragments into close proximity. The construct is stably expressed in HEK293T cells. […] Images were acquired on an Evotec Opera at 2 wavelengths (488 and 635nm), and the ratio of fluorescence in the nucleus relative to fluorescence in the cytoplasm (N/C Ratio) in the 488nm channel was calculated for a minimum of 400 cells per image. Both agonists and antagonists of the AR receptor induce nuclear translocation to varying degrees. […] The OT AR/SRC-1 assay was also run for 16 hours (see description for OT_AR_ARSRC1_0960).
row,Compound,outcome
1,[Co],inactive
2,CN(C)Cc1ccccc1O,inactive
3,CCCCCCC(C)OC(=O)CCCCC(=O)OC(C)CCCCCC (configuration not stated),inactive
4,CCCCCCOC(=O)c1ccccc1O,inactive
5,CNC(=S)NC,inactive
